Experimental findings from PubChem BioAssay AID435003 (Sanford-Burnham Center for Chemical Genomics, 2010) are described below.

Hit rate of the full screen: of about 330,000 compounds, about 1,700 (0.52%) were called active. The full list was thinned out, with actives kept by preference. Values without a mark were called inactive. Rule as the data show it: active = inhibition above about 50%; inactive = the rest.

This assay is described as follows: inhibitors of induced NF-kB luciferase reporter, primary screen, TCR NF-kB activation inhibitor project, cell-based, luminescence, uHTS (AID 435003). Particulars: Jurkat, PMA/ionomycin-induced NF-kB luciferase reporter, at 4 µM, active compounds read high.
As usually defined, the inhibition is the change of the read-out against control, counted positive when it falls. For the compound `COc1cc2c(cc1OC)CN(C(=O)c1cc(=O)c3ccccc3o1)CC2`, the inhibition is 50.7% (active).
The same measure for `Cc1ccc(S(=O)(=O)NC2CCCCCC2)cc1`: -18.9%; for `Cc1c(NC(=O)Nc2ccccc2Cl)sc(=S)n1C`: 10.9%.
To `CC(C)(C)NS(=O)(=O)NC(=O)C1=C(N2CCCC2)COC1=O` belongs -4.98%; to `Cc1ccc(S(=O)(=O)N/N=C(\c2ccccc2)C2CC2)cc1`, -1.73%; to `CCOC(=O)C1=C(C)Nc2nc3ccccc3n2C1c1cccs1` (stereo not given), 7.93%.
To `Cc1cccc(OCC(=O)NC2CC(C)(C)NC(C)(C)C2)c1` belongs 23.8%; to `O=C(CN1C(=O)c2ccccc2S1(=O)=O)N1CCc2ccccc21`, 72.7% (active); to `CC(=O)NC(=S)Nc1ccc(NC(=S)NC(=O)c2ccc([N+](=O)[O-])cc2)cc1`, 14.2%.
Turning to `COc1ccc(C2=Nn3c(nnc3-c3ccccc3OC)SC2)cc1OC1CCCC1`, the inhibition was 57.3% (active).
On to `COc1ccc(Br)cc1S(=O)(=O)N1CCN=C1C`, for which the inhibition is -11.9%.
The same measure for `Cc1ccccc1N1CCN(Cc2nc(Cc3ccccc3F)no2)CC1`: 5.46%.
To `Oc1cccc(/C=N/Nc2ccc(Cl)nn2)c1O` belongs 54.9% (active); to `O=C(NC(=O)c1ccc(Cl)c(Cl)c1)OC1CCS(=O)(=O)C1` (stereo not given), 2.78%; to `COc1ccc(CCNC(=O)/C(C#N)=C2\N=C(NC(=O)c3cccs3)c3ccccc32)cc1`, -17.6%.
The same measure for `CCCN(CC1CC1)C(=O)COC(=O)c1ccc(C)cc1O`: -1.18%; for `COc1ccc2[nH]c3nc(SCC(=O)NC4CC4)nnc3c2c1`: -17.7%; for `O=S(=O)(NCCc1ccc(F)cc1)c1cccc2cccnc12`: 2.69%.
For the compound `CCC(C)n1[nH]c(=O)cc1N` (stereo not given), the inhibition is 6.5%.
To `COc1ccc(CC(=O)Nc2nc(-c3ccc(F)c(F)c3)cs2)cc1OC` belongs 55.3% (active); to `Cc1cccc(C)c1NC(=O)CNC(=O)C1CCCC1`, -3.97%.
For `CS(=O)(=O)N1CCN(C(=O)c2cc3ccccc3oc2=O)CC1`, the inhibition was 2.45%.
The same measure for `COC(=O)C1=C(C(=O)OC)[C@@H]2N(C)c3ccccc3[C@@]23C[C@@H](C(=O)OC)N(C(=O)c2ccco2)C3=N1`: 18.3%; for `COc1ccc(C)c(Cn2c(-c3nonc3N)nc3ccccc32)c1`: 65.7% (active); for `COc1ccc(Cc2nnc(N/N=C/c3ccccc3O)[nH]c2=O)cc1OC`: 10.5%.
For `COc1ccccc1C1C2=C(COC2=O)Nc2cc3c(cc21)OCO3` (stereo not given), the inhibition was 70.3% (active).
To `Cc1cc(Cl)ccc1NC(=S)N1CCC(C(N)=O)(N2CCCCC2)CC1` belongs 5.02%; to `Cc1ccc2nc(-c3ccccn3)cc(C(=O)Nc3ccc4c(c3)OCO4)c2c1`, 11.1%.
On to `CC1=Nn2c(nnc2-c2ccccc2)SC1`, for which the inhibition was -7.08%.
As for `COc1ccc(-n2ncc3c2CC(C)(C)CC3NC(=O)CCc2c(C)noc2C)cc1` (stereo not given), the inhibition was 20%.
On to `Cc1ccc(-n2ncc3c2CC(C)(C)CC3NC(=O)Cc2c(C)noc2C)cc1` (stereo not given), for which the inhibition was 50.6% (active).
The same measure for `N#Cc1ccccc1S(=O)(=O)N1CCN(C(=O)c2cc(-c3ccccc3)nn2-c2ccccc2)CC1`: 2.19%; for `CCOc1ccc(/C=N/NC(N)=S)cc1`: -13%; for `COCCn1cnc2c1c(=O)n(Cc1ccc(Br)cc1)c(=O)n2Cc1ccccc1`: 11%.
As to `CC(C)Oc1ccc(C(=O)NC(C)(C)CO)cc1`, the inhibition was -5.78%.
The same measure for `CCOc1ccc(C(=O)Nc2ccc(CN3CCOCC3)cc2)cc1Cl`: -22.2%.
To `O=C(NCCC1CCCCN1S(=O)(=O)c1ccc(F)cc1)C(=O)NC1CC1` (stereo not given) belongs 2.56%; to `Cc1ccc2nc(SC(C)C(=O)NCc3ccco3)[nH]c2c1` (stereo not given), 7.59%; to `COC(=O)C1=NNC2(c3ccc(C)cc3)C(=O)N(c3cccc(C)c3C)C(=O)C12` (stereo not given), -13.7%.
Consider `COc1ccccc1C(=O)Nc1ccc(OCc2nnc3c4ccccc4c(C)nn23)cc1`, for which the inhibition is 15.2%.
To `Cc1ccc(S(=O)(=O)N2CCCCC2)cc1NC(=O)CCNC(=O)c1ccccc1` belongs 1.31%.
To `Cc1c(/C=N\NC(=O)c2cc3ccccc3o2)c2ccccc2n1C` belongs 67.3% (active); to `COc1cc(NS(=O)(=O)c2ccc(NC(=O)c3ccc([N+](=O)[O-])cc3)cc2)ncn1`, 14.9%; to `CC(C)(C)c1ccc(OC2=CS(=O)(=O)c3ccccc32)cc1`, -29.9%.
To `COc1ccc(CNS(=O)(=O)c2cc(-c3cc(C)no3)ccc2C(C)C)cc1` belongs 50.9% (active); to `COC(=O)c1ccccc1NC(=O)CN(Cc1ccccc1)S(C)(=O)=O`, 0.443%; to `Cc1ccc(-c2cc(=O)c3ccc(F)cc3[nH]2)cc1`, 14.5%.
In the case of `Cc1nnc(N/N=C/c2ccccn2)[nH]c1=O`, the inhibition was 58.1% (active).
The same measure for `Cc1nc2ccccc2nc1N/N=C/c1ccc(O)cc1O`: 20.4%.
The same measure for `CCOc1ccc(N/C=C/C(=O)c2ccccc2)cc1`: -132%.
To `CCN1C(=O)/C(=C2\SC(N3CCCCC3)=NC2=O)c2ccccc21` belongs -33.7%; to `CCOc1ccc(NC(=O)CCS(=O)(=O)c2ccc3c(c2)CCCN3C(=O)CC)cc1`, -12%.
Turning to `O=C(COC(=O)c1ccccc1O)NCc1ccco1`, the inhibition is -0.428%.
To `COc1ccc(/C=N/NC(=O)C(C)N(c2ccc(OC)cc2)S(C)(=O)=O)cc1` (stereo not given) belongs 13.9%; to `CC[n+]1cc(C)ccc1/C=C/c1ccc(N(C)C)cc1`, 84.4% (active).
The same measure for `C/C=C(\C)C(=O)N1CC2(CC(c3cccc(NC(=O)CCCCC)c3)=NO2)C[C@@H]1C(N)=O` (stereo not given in full): 2.26%; for `COc1ccc(C(=O)COC(=O)C(O)c2ccccc2)c(OC)c1` (stereo not given): 0.0915%.
The same measure for `CCN1CCN(c2ccc(NC(=O)c3cnccn3)cc2)CC1`: -79.3%; for `O=C(CS(=O)(=O)Cc1ccccc1)Nc1cccnc1`: 7.62%; for `CCOc1ccc(N=C2NC(=O)S/C2=C\c2ccc(O)cc2)cc1`: 11.9%.
